The values that follow come from PubChem BioAssay (NCATS).

Records with an inconclusive call do not appear. A call without a number means that no potency is given here. Active and inactive are the calls of the source. Calls come from the whole dose curve; as a rule, active = well fitted inhibition curve with a large enough effect; inconclusive = small, poorly fitted or top-dose-only effect; inactive = flat fitted curve, though single readings scatter.

The assay has as its system CRL-7250. The assay can be described thus: qHTS assay to identify novel small-molecules to repurpose for Merkel cell carcinoma treatment (AID 1296009). Note: nearly all actives have a fitted effect of over 60% in size. Particulars: MCC and control cell lines, CellTiter-Glo viability, 72 h; series mostly up to 92 µM. In short, it runs like this:
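Cells exposed to NPC (8-point) and MIPE (11-point) compound dilutions for 72 hr at 37 degree celsius; viability read by CellTiter-Glo luminescence, normalized to no-cell and DMSO in-plate controls.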
Background: qHTS replaces the single test concentration by a dilution series.
For `Cc1c(N2C(=O)c3ccc(C(=O)O)cc3C2=O)c(=O)n(-c2ccccc2)n1C`, the Potency entry is “inactive”. The same measure, in the same setting: for `CC(C)CCC[C@@H](C)[C@H]1CC[C@H]2[C@@H]3CC=C4C[C@@H](OC(=O)NCCN(C)C)CC[C@]4(C)[C@H]3CC[C@]12C` the value was “inactive”. With `C[C@@H]1O[C@@H](O[C@H]2[C@H](O)[C@@H](O)[C@H](OC[C@H]3O[C@@H](OC(=O)[C@]45CCC(C)(C)C[C@H]4C4=CCC6[C@@]7(C)CC[C@H](O[C@@H]8OC[C@H](O)[C@H](O[C@@H]9O[C@H](CO)[C@@H](O)[C@H](O)[C@H]9O)[C@H]8O)[C@@](C)(CO)C7CC[C@@]6(C)[C@]4(C)CC5)[C@H](O)[C@@H](O)[C@@H]3O)O[C@@H]2CO)[C@H](O)[C@H](O)[C@H]1O` (some centres not stated), the outcome is “inactive [at 9.27 µM]”. For the molecule `C/C(=C/CCC(CO)C1CCC2(C)C3CCC4C(C)(C)C(OC5OC(CO)C(O)C(O)C5O)CC(O)C45CC35CCC12C)COC1OC(CO)C(O)C(O)C1O` (configuration not stated), the Potency result was “inactive”. Still for that read-out and setting: with `O=C(Nc1ccccc1Br)NC1CCN(c2ccc(C(F)(F)F)cn2)C1` (configuration not stated) the entry was “inactive”; with `CC1=C2CC(=O)C(C)CC/C=C(\C)CC2OC1=O` (configuration not stated), “inactive”. The same measure, in the same setting: for `O=C(/C=C/c1ccc(O)cc1)OC[C@H]1O[C@@H](O/C(=C\c2ccccc2)C(=O)O)[C@H](O)[C@@H](O)[C@@H]1O` the value was “inactive”; for `CC[C@H]1OC(=O)[C@H](C)[C@@H](OC2C[C@@](C)(OC)[C@@H](O)[C@H](C)O2)[C@H](C)[C@@H](OC2O[C@H](C)C[C@H](NC)[C@H]2O)[C@](C)(O)C[C@@H](C)CN(C)[C@H](C)[C@@H](O)[C@]1(C)O` (some centres not stated), “inactive”. Still for that read-out and setting: for `CC1(C)CC[C@]2(C(=O)O)CC[C@]3(C)C(=CCC4[C@@]5(C)C[C@@H](O)[C@H](O)C(C)(C)C5CC[C@]43C)C2C1` (some centres not stated) the value was “inactive”.

Turning to `CCCCCCCOc1cc2c(cc1/C(C)=C/c1ccc(C(=O)O)cc1)C(C)(C)CCS2(=O)=O`, the Potency entry was “inactive”. The same measure, in the same setting: with `NC(=O)[C@H]1CCCCc2c1[nH]c1ccc(Cl)cc21` the entry was “inactive”.

In the case of `CCCCCCc1cccc(NC(=O)[C@H](N)CCP(=O)(O)O)c1`, the outcome was “inactive [at 9.27 µM]”.
